Targets with a hit are over-represented here; the source holds about 7,900 in all. About 0.6% of all pairs of compound and target were hits. A number with no mark means an inactive call.
How the values were obtained:
Test in all cases: log2 fold change, soluble protein after heating vs DMSO (PISA); higher = thermal stabilisation; K562 cells, 10 uM, 30 min; active = over 0.2 and 3.5 SD of the protein, either way, in both replicates (recomputed)
[1] = compound: CC1=C(C=C(C=C1)NC(=O)C2=CC(=CC=C2)C(C)(C)C#N)NC3=CC4=C(C=C3)N=CN(C4=O)C
Procedure, shortened: (§1)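 K562 cells at 2×10^6 cells/mL were treated with 10 μM compound for 30 min. Aliquots were heated for 3 min across 48°C-58°C, pooled, and extracted in PBS with 0.5% NP-40 at 4°C; soluble protein was the supernatant after 21,000xg for 90 min. Soluble protein was quantified by TMTpro 16plex LC-MS/MS with channel sums equalised, and reported as log2 fold change in thermal stability against DMSO controls, with values from duplicates.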

[2] = compound: CC1=C(C=C(C=C1)NC(=O)C2=CC(=CC=C2)N(C)C)NC(=O)C3=CC=C(C=C3)O
Procedure, shortened: as §1

[3] = compound: CC1=CC=C(C=C1)SC2=C3C=C(SC3=CN=C2)C(=O)N
Procedure, shortened: as §1

[4] = compound: CC1=NC(=CC=C1)C2=C(N=C(N2)C(C)(C)C)C3=CC4=NC=CN=C4C=C3
Procedure, shortened: as §1

[5] = compound: CCCCN(Cc1ccc(C(=O)NO)cc1)C(=O)Nc1ccccc1 [Nexturastat A]
Procedure, shortened: as §1

[6] = compound: CCCS(=O)(=O)Nc1ccc(F)c(C(=O)c2c[nH]c3ncc(-c4ccc(Cl)cc4)cc23)c1F [vemurafenib]
Procedure, shortened: as §1

[7] = compound: CCCS(=O)(=O)Nc1ccc(F)c(C(=O)c2c[nH]c3ncc(Cl)cc23)c1F
Procedure, shortened: as §1

[8] = compound: CCCc1cc(C)[nH]c(=O)c1CNC(=O)c1cc(-c2ccnc(N3CCN(C)CC3)c2)cc2c1cnn2C(C)C
Procedure, shortened: as §1

[9] = compound: CCN(CC)Cc1ccc2cc(COC(=O)Nc3ccc(C(=O)NO)cc3)ccc2c1 [givinostat]
Procedure, shortened: as §1

[10] = compound: CCN(CCCOc1ccc2c(Nc3cc(CC(=O)Nc4cccc(F)c4)[nH]n3)ncnc2c1)CCOP(=O)(O)O [barasertib]
Procedure, shortened: as §1

Sequence of UniProt Q15121 (Q15121 whole entry, looked up): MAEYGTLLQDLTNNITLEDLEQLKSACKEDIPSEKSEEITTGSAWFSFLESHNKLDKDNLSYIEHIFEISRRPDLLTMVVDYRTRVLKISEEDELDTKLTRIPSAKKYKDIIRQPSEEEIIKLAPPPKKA
Sequence of UniProt Q16537 (Q16537 whole entry, looked up): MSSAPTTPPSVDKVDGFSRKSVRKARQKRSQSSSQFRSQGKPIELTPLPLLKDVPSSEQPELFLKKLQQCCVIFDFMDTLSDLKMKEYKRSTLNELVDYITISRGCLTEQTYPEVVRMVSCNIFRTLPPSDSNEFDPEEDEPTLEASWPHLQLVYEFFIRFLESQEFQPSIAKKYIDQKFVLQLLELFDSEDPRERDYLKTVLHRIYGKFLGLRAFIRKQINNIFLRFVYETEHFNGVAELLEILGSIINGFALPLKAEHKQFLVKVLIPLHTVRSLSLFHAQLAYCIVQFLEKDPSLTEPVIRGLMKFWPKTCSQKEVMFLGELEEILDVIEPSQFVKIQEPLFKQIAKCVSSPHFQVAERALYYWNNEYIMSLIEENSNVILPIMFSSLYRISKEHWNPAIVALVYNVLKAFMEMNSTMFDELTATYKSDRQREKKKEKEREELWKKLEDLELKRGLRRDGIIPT
Sequence of UniProt Q9Y5K3 (Q9Y5K3 whole entry, looked up): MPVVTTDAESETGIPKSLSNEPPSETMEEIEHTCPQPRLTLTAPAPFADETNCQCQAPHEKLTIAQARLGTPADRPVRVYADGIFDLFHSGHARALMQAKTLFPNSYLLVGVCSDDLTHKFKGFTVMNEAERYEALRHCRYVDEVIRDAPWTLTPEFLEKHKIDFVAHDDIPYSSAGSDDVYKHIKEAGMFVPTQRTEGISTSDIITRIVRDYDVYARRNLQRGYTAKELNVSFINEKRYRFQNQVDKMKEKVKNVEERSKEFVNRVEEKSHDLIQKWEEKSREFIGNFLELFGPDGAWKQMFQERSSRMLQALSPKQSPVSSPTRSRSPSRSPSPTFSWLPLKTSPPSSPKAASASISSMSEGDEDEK
Sequence of UniProt P17980 (P17980 whole entry, looked up): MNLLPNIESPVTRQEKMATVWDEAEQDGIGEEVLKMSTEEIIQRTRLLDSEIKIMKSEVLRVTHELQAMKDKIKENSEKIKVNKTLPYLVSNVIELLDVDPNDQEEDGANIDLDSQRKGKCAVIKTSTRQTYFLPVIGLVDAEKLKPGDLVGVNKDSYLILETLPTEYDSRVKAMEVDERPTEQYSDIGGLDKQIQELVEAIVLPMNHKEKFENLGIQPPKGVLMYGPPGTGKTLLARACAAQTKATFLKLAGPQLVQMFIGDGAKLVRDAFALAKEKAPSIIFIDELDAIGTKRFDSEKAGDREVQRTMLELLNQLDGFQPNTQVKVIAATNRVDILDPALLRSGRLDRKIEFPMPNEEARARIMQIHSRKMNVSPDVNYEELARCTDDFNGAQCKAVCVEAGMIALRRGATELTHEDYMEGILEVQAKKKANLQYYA
Sequence of UniProt Q2TAL8 (Q2TAL8 whole entry, looked up): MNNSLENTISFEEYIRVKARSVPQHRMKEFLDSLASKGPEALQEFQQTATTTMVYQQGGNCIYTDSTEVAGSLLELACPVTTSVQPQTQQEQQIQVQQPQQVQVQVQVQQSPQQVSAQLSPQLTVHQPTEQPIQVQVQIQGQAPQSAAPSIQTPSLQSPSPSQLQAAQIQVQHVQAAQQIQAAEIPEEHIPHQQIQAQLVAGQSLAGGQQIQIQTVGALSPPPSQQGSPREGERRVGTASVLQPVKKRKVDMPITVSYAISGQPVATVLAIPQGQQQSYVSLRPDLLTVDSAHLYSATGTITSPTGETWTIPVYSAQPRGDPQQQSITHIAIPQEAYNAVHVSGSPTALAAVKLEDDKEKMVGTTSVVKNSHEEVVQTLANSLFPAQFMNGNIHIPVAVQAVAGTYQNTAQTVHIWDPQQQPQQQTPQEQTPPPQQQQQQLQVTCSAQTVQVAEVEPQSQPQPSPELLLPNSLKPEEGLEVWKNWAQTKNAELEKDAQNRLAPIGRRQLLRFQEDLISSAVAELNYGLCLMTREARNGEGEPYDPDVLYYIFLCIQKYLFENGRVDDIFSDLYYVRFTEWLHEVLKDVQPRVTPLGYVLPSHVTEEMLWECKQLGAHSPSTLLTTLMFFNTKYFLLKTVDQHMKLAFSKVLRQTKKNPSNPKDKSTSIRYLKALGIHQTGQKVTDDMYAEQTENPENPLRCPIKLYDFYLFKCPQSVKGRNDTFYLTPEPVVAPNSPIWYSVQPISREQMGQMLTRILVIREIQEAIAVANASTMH
Sequence of UniProt O43741 (O43741 whole entry, looked up): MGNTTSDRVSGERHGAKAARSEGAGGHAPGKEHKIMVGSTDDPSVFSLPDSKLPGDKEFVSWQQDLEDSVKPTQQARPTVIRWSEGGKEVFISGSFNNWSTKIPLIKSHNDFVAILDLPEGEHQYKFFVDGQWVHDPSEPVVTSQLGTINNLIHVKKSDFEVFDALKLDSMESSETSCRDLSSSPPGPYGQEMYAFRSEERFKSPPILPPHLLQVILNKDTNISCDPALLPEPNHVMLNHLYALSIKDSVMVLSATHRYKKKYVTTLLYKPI
Sequence of UniProt Q86TP1 (Q86TP1 whole entry, looked up): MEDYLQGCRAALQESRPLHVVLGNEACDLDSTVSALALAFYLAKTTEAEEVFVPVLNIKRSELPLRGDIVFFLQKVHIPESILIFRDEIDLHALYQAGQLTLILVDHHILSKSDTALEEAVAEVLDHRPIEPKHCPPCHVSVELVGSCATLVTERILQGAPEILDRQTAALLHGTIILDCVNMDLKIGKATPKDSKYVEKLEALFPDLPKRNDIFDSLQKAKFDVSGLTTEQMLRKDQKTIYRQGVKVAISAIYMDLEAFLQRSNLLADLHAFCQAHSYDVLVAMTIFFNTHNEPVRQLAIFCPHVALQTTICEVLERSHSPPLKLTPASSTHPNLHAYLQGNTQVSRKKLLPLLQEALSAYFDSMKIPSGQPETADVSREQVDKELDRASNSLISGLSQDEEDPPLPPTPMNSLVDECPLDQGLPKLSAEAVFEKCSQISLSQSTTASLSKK
Sequence of UniProt P25788 (P25788 whole entry, looked up): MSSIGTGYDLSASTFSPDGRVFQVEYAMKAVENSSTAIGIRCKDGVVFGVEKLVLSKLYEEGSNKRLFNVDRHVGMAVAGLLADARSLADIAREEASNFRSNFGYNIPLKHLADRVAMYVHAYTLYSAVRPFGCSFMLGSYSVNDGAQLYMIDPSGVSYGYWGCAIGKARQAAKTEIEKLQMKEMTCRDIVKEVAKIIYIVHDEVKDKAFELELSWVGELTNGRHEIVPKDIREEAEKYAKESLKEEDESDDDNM
Sequence of UniProt P53350 (P53350 whole entry, looked up): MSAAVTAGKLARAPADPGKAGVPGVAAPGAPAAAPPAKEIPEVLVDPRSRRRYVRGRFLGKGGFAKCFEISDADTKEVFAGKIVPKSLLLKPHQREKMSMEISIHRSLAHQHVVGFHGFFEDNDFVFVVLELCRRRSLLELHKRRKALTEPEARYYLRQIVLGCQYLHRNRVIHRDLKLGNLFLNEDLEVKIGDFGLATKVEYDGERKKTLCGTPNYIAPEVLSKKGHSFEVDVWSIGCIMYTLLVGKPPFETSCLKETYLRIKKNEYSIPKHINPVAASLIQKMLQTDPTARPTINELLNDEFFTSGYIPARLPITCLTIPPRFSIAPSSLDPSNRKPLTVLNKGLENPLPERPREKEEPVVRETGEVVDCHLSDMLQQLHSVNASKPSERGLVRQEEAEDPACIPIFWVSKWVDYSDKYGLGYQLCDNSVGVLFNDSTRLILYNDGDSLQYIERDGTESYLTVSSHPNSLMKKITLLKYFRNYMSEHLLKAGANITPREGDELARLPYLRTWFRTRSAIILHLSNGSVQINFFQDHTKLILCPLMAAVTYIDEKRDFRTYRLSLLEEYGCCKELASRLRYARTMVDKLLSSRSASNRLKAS
Sequence of UniProt P05423 (P05423 whole entry, looked up): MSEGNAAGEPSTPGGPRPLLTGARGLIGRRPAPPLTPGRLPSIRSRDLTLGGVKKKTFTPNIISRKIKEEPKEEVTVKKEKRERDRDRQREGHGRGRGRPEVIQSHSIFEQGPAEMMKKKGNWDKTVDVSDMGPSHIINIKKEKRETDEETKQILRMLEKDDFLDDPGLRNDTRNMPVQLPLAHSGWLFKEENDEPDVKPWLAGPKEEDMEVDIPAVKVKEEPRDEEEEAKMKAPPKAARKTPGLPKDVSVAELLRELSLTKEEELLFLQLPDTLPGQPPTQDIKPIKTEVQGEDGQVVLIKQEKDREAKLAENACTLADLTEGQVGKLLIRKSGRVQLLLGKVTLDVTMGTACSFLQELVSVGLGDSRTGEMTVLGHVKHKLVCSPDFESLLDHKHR
Sequence of UniProt O00231 (O00231 whole entry, looked up): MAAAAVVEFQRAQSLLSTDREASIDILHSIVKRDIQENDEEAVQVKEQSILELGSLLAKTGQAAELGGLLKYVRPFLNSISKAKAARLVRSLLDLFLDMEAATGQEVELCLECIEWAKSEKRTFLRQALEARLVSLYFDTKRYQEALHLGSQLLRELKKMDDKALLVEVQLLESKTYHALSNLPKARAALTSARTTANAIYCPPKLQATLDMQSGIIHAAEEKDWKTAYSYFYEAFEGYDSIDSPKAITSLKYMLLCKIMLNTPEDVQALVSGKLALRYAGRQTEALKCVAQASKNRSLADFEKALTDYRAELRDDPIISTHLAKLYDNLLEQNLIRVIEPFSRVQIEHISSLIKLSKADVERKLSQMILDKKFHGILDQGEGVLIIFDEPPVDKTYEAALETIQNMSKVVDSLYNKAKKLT
Sequence of UniProt Q7RTV0 (Q7RTV0 whole entry, looked up): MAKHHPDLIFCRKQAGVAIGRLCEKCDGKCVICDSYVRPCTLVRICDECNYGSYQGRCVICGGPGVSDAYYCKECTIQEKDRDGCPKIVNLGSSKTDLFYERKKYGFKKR
Sequence of UniProt Q9Y244 (Q9Y244 whole entry, looked up): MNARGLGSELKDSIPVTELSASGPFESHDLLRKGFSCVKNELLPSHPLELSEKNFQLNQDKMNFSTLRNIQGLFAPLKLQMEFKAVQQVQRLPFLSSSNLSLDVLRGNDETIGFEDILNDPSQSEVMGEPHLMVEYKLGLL

| Target | log2 fold change [1] | log2 fold change [2] | log2 fold change [3] | log2 fold change [4] | log2 fold change [5] | log2 fold change [6] | log2 fold change [7] | log2 fold change [8] | log2 fold change [9] | log2 fold change [10] |
| --- | --- | --- | --- | --- | --- | --- | --- | --- | --- | --- |
| PRKCB isoform 2 (UniProt P05771) | 0.005 | -0.014 | -0.003 | 0.01 | -0.01 | 0.009 | -0.007 | 0.002 | 0.001 | 0.015 |
| PRPF4B (UniProt Q13523) | -0.024 | 0.018 | -0.079 | -0.082 | 0.158 | 0.052 | 0.03 | -0.098 | 0.082 | -0.05 |
| PATL1 (UniProt Q86TB9) | 0.038 | 0.031 | -0.025 | -0.064 | 0.123 | -0.118 | 0.005 | 0.1 | 0.039 | 0.014 |
| POLR3D (UniProt P05423) | -0.078 | 0.014 | -0.01 | -0.023 | 0.153 | 0.03 | 0.055 | 0.104 | 0.065 | 0.098 |
| PELO (UniProt Q9BRX2) | -0.005 | -0.051 | 0.042 | -0.039 | 0.161 | -0.13 | 0.007 | 0.055 | 0.192 | 0.045 |
| PSMD11 (UniProt O00231) | 0.048 | -0.005 | 0.017 | -0.006 | 0.124 | -0.031 | 0.058 | 0.047 | -0.027 | -0.056 |
| PHKA2 (UniProt P46019) | 0.028 | 0 | 0.028 | 0.053 | -0.038 | -0.014 | 0.052 | -0.07 | 0.048 | 0.057 |
| PSMA3 (UniProt P25788) | 0.01 | 0.027 | -0.025 | 0.013 | -0.039 | -0.001 | -0.019 | -0.011 | -0.011 | -0.034 |
| QRICH1 (UniProt Q2TAL8) | 0.064 | -0.021 | 0.06 | 0.192 | 0.158 | 0.173 | 0.122 | -0.215 | 0.07 | 0.214 |
| POLR2A (UniProt P24928) | -0.009 | -0.049 | 0.064 | 0.018 | 0.001 | 0.002 | 0.071 | -0.023 | -0.024 | 0.024 |
| PDCD6 (UniProt O75340) | 0.013 | 0.039 | -0.001 | 0.032 | -0.032 | -0.025 | 0.023 | -0.089 | -0.017 | 0.004 |
| PRUNE1 (UniProt Q86TP1) | 0.056 | -0.014 | -0.005 | -0.028 | 0.161 | 0.129 | 0.036 | 0.022 | 0.056 | 0.105 |
| PLK1 (UniProt P53350) | 0.003 | -0.052 | -0.03 | -0.012 | 0.003 | 0.018 | 0.029 | 0.042 | -0.314 (active) | 0.015 |
| POMP (UniProt Q9Y244) | 0.024 | 0.075 | -0.069 | 0.076 | 0.145 | -0.023 | -0.023 | 0.016 | -0.045 | 0.054 |
| PSMB4 (UniProt P28070) | -0.026 | 0.02 | -0.075 | -0.031 | 0.023 | -0.027 | -0.029 | 0.008 | -0.008 | -0.052 |
| PRKAB2 (UniProt O43741) | 0.122 | -0.015 | 0.106 | 0.118 | -0.079 | 0.074 | 0.177 | -0.18 | 0.027 | 0.067 |
| POMK (UniProt Q9H5K3) | 0.029 | -0.018 | 0.028 | 0 | -0.01 | 0.04 | 0.041 | 0 | 0.002 | 0.11 |

| Target | log2 fold change [1] | log2 fold change [2] | log2 fold change [3] | log2 fold change [4] | log2 fold change [5] | log2 fold change [6] | log2 fold change [7] | log2 fold change [8] | log2 fold change [9] | log2 fold change [10] |
| --- | --- | --- | --- | --- | --- | --- | --- | --- | --- | --- |
| PTPA (UniProt Q15257) | 0.001 | -0.01 | 0.004 | 0.014 | -0.006 | 0.044 | -0.017 | -0.046 | -0.005 | -0.007 |
| PCYT1B (UniProt Q9Y5K3) | 0.007 | 0.022 | 0.011 | 0.034 | -0.06 | 0.022 | 0.049 | -0.031 | 0.038 | 0.048 |
| PTRH2 (UniProt Q9Y3E5) | 0.009 | -0.007 | 0.032 | 0.144 | -0.078 | -0.05 | -0.009 | -0.025 | -0.064 | -0.022 |
| PEX13 (UniProt Q92968) | 0.052 | -0.101 | 0.033 | -0.02 | 0.116 | -0.033 | 0.033 | -0.142 | -0.034 | 0.044 |
| PPP6R1 (UniProt Q9UPN7) | 0.014 | 0.023 | 0.022 | 0.036 | -0.1 | 0.08 | 0.018 | -0.001 | -0.018 | -0.025 |
| POLA2 (UniProt Q14181) | 0.073 | 0.044 | -0.037 | 0.061 | -0.011 | 0.034 | 0.048 | -0.02 | 0.021 | 0.021 |
| PSMC3 (UniProt P17980) | 0.013 | 0.02 | -0.024 | -0.051 | 0.034 | -0.063 | -0.055 | 0.002 | -0.034 | -0.059 |
| POLR3B (UniProt Q9NW08) | 0.024 | -0.062 | -0.008 | 0.022 | 0.026 | 0.003 | 0.172 | 0.063 | 0.138 | 0.114 |
| PISD (UniProt Q9UG56) | -0.015 | 0.002 | 0.013 | 0.085 | 0.022 | -0.068 | 0.049 | 0.009 | 0.024 | 0.026 |
| PCBP2 isoform 3 (UniProt Q15366) | 0.054 | -0.024 | 0.065 | 0.149 | -0.006 | 0.056 | 0.129 | -0.004 | 0.031 | 0.013 |
| PEA15 isoform 2 (UniProt Q15121) | 0.004 | -0.039 | 0.042 | -0.008 | -0.071 | 0.002 | 0.122 | -0.003 | 0.003 | 0.082 |
| PCGF2 (UniProt P35227) | -0.043 | -0.058 | -0.056 | 0.033 | -0.01 | 0 | -0.033 | 0.056 | 0.046 | 0.113 |
| PELP1 (UniProt Q8IZL8) | -0.048 | 0.044 | 0.034 | -0.02 | 0.15 | -0.01 | -0.038 | -0.006 | 0.039 | -0.085 |
| PHF5A (UniProt Q7RTV0) | -0.019 | -0.046 | -0.023 | -0.012 | -0.017 | -0.075 | -0.064 | 0.021 | -0.075 | -0.032 |
| PPP2R5E (UniProt Q16537) | -0.049 | -0.065 | -0.023 | 0.066 | 0.003 | 0.027 | 0.07 | 0.03 | 0.032 | 0.027 |
| PAK4 (UniProt O96013) | -0.154 | 0.06 | -0.017 | -0.017 | -0.027 | -0.035 | -0.026 | -0.141 | -0.01 | 0.027 |
